{"source": "PubChem BioAssay AID1508622", "about": "(National Center for Advancing Translational Sciences (NCATS), 2021)", "note": "More than one record can exist for a structure, and the calls need not agree. Activity calls are given as the source filed them. Where a call stands in place of a potency, no number is given. Calls come from the whole dose curve; as a rule, active = well fitted activation curve with a large enough effect; inconclusive = small, poorly fitted or top-dose-only effect; inactive = no such curve, though single readings can be large or run the other way. Potency is the fitted concentration of half-maximal effect."}
{"assay": "Confirmatory qHTS for Identification of Small Molecule Activators of Huntingtin-Antisense Promoter Activity", "settings": "HEK293 HTT-AS promoter firefly luciferase reporter, 24 h; series mostly up to 57.5 µM", "procedure,_shortened": "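Activity normalized between vehicle control (0%) and zero RLU (-100%) from firefly luminescence (Dual-Glo). Compounds, up to 57.5 uM final, incubated 24 h at 37C on HEK293 reporter cells plated 24 h earlier.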"}
{"smiles": "Cn1c(=O)c2sccc2n2c(CCCC(=O)Nc3ccc(Oc4ccc(Cl)cc4)cc3)nnc12", "Potency": "inactive"}
{"smiles": "Cc1ccc(C(=O)Nc2ccc(F)cc2)cc1S(=O)(=O)N1CCCCCC1", "Potency": "inactive"}
{"smiles": "CCCc1cc(N2CCN(c3cccc(C)c3C)CC2)n2cnnc2n1", "Potency": "inactive"}
{"smiles": "CCOC(=O)c1cnc2ccc(OCC)cc2c1Nc1ccc(OCc2ccccc2Cl)cc1", "Potency": "inactive"}
{"smiles": "CC(=O)c1ccc(NS(=O)(=O)c2ccc3[nH]c(=O)[nH]c3c2)cc1", "Potency": "7.57 µM (active)"}
{"smiles": "COc1cc(C2C(C(=O)Nc3ccccc3C)=C(C)Nc3nc(SCc4cc(C)ccc4C)nn32)ccc1O", "note": "(centres undefined)", "Potency": "inactive"}
{"smiles": "CN(CC(=O)Nc1ccc(OC(F)(F)F)cc1)S(=O)(=O)c1ccc2c(c1)CCC(=O)N2", "Potency": "inactive"}
{"smiles": "Cc1ccc(NC(=O)c2ccc(F)c(S(=O)(=O)N3CCc4ccccc4C3)c2)cc1F", "Potency": "inactive"}
{"smiles": "O=C(Nc1ccc2c(c1)CCCN2C(=O)c1cccs1)c1cccc(C(F)(F)F)c1", "Potency": "inactive"}
{"smiles": "Cc1nc(Nc2n[nH]c3c2CN(C(=O)N[C@H](CN(C)C)c2ccccc2)C3(C)C)c2sccc2n1", "Potency": "inactive"}
{"smiles": "O=C1C2=C(Nc3ccccc3SC2c2ccc(C(F)(F)F)cc2)c2ccccc21", "note": "(centres undefined)", "Potency": "inactive"}
{"smiles": "O=C(Nc1cc(Cl)cc(Cl)c1)c1ccc(F)c(S(=O)(=O)N2CCCC2)c1", "Potency": "inactive"}
{"smiles": "COc1cc(CCC(=O)NCc2ccc3c(c2)CCN3C(=O)c2ccccc2)cc(OC)c1OC", "Potency": "inactive"}
{"smiles": "O=C(Nc1ccc(F)cc1F)N1CCN(c2ccc(Cl)c(Cl)c2)CC1", "Potency": "inactive"}
{"smiles": "COc1cc(NS(=O)(=O)c2ccc(-c3cc(C)no3)cc2)cc(OC)c1", "Potency": "inactive"}
{"smiles": "O=C(Nc1ccc(F)c(Cl)c1)c1cc(S(=O)(=O)N2CCCc3ccccc32)ccc1F", "Potency": "inactive"}
{"smiles": "CCOC(=O)c1cc(-c2ccccc2)n(CCCC(=O)Nc2ccc(CC)cc2)c1C", "Potency": "inactive"}
{"smiles": "COc1ccccc1N1CCN(C(=O)C2CCCN(S(=O)(=O)c3ccc4c(c3)CCCN4C(C)=O)C2)CC1", "note": "(centres undefined)", "Potency": "inactive"}
{"smiles": "Cc1cccc(Cn2c(SCc3ccc(C(=O)N4CCC(C)CC4)cc3)nc3ccncc32)c1", "Potency": "inactive"}
{"smiles": "C1=CCOCc2cc(ccc2OCCN2CCCC2)Nc2nccc(n2)-c2cccc(c2)OCC1", "Potency": "inactive"}
{"smiles": "Cn1c(=O)n(C)c2cc(NS(=O)(=O)c3ccc(C(C)(C)C)cc3)c(NCc3ccccc3)cc21", "Potency": "inactive"}
{"smiles": "COc1ccccc1CNC(=O)c1ccc(N2CCCC2)c(NC(=O)NCc2ccc(C)cc2)c1", "Potency": "inactive"}
{"smiles": "O=C(CCCCCCC(=O)Nc1ccccc1)NO", "Potency": "19 µM (active) and inactive"}
{"smiles": "CC1CCCCN1S(=O)(=O)c1ccc2c(c1)oc(=O)n2CC(=O)Nc1ccc(Cl)cc1", "note": "(centres undefined)", "Potency": "inactive"}
{"smiles": "CN(C)c1ccc(C(=O)Nc2sc(Nc3ccccc3)nc2C(N)=O)cc1", "Potency": "inactive"}
{"smiles": "CC(C)OCc1cc(CN2CCN(c3ccccc3)CC2)c(O)c2ncccc12", "Potency": "inactive"}
{"smiles": "Cc1cc(Nc2sc(C(=O)c3ccc(F)cc3)c(N)c2C(=O)Nc2ccc(F)cc2)ccc1Cl", "Potency": "inactive"}
{"smiles": "O=C1CSC2(C(=O)N(Cc3cccc(C(F)(F)F)c3)c3ccccc32)N1c1ccc(F)c(F)c1", "note": "(centres undefined)", "Potency": "inactive"}
{"smiles": "Cc1ccc(C)c(N2CCN(CCCNC(=O)c3cnn(-c4ccccc4Cl)c3C3CCN(C(=O)OC(C)(C)C)CC3)CC2)c1", "Potency": "inactive"}
{"smiles": "CCc1cccc2sc(N3CCN(C(=O)c4cc5ccccc5cc4OC)CC3)nc12", "Potency": "inactive"}
{"smiles": "O=S(=O)(Nc1ccc(OC(F)(F)F)cc1)c1ccc(N2CCCCS2(=O)=O)cc1", "Potency": "inactive"}
{"smiles": "COC(=O)[C@]12CCC(C)(C)C[C@@H]1[C@@H]1C(=O)C=C3[C@@]4(C)C=C(C#N)C(=O)C(C)(C)[C@@H]4CC[C@@]3(C)[C@]1(C)CC2", "Potency": "inactive"}
{"smiles": "CCOCCCNC(=O)c1c[nH]c2ccc(S(=O)(=O)N(C)c3ccc(Cl)cc3F)cc2c1=O", "Potency": "inactive"}
{"smiles": "CCOc1ccc(CCNC(=O)CSCc2nc(-c3cccc(C)c3)oc2C)cc1OCC", "Potency": "inactive"}
{"smiles": "CCc1ccc(NC(=O)c2ccc3oc(=O)n(Cc4ccccc4)c3c2)cc1", "Potency": "inactive"}
{"smiles": "CC(C)Oc1ccc(CNC(=O)C2CCN(C(=O)N3CCOc4ccc(Cl)cc43)CC2)cc1", "Potency": "inactive"}
{"smiles": "Cc1oc(-c2ccc(Cl)cc2)nc1CN1CCCC(C(=O)NCCc2ccccc2)C1", "note": "(centres undefined)", "Potency": "inactive"}
{"smiles": "CCOc1cc(CNC(=O)c2sc3ncnc(N(C)C4CCCCC4)c3c2C)ccc1OC", "Potency": "inactive"}
{"smiles": "COc1cccc(CNC(=O)c2ccc(-c3nc(COc4ccccc4)c(C)o3)cc2)c1", "Potency": "inactive"}
